Our source for the Potency and outcome values is PubChem BioAssay (Tox21).

Values without a mark were called inactive. Records with an inconclusive call do not appear. The source made the active and inactive calls. Unless noted, calls come from the whole dose curve; as a rule, active = well fitted curve in the direction sought with a large enough effect in the repeat runs; inconclusive = weak or mixed curves; inactive = no such curve, though single readings can be large; an effect the other way counts as inactive or inconclusive.

A short description of experiment [1]: qHTS RealTime-Glo MT Cell Viability Assay in HEK293 cells - 0 hour (AID 1224880). Note: top concentration of the series differs between compounds; nearly all actives have a fitted effect of over 45% in size. In outline: (§1)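 HEK293 + NanoLuc + prosubstrate, 600 cells/well; 5 h, 37 C/5% CO2; compound 23 nL in DMSO by pintool; 37 C; luminescence read at 0, 8, 16, 24, 32 and 40 h time points.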
Experiment [2] can be described thus: A CellTox Green Cytotoxicity Assay to monitor cytotoxicity in HEK293 cells - 32 hour (AID 1224881). Note: nearly all actives have a fitted effect of over 40% in size. In outline: (§2)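 Tox21 screen in HEK293: membrane-impermeant cyanine dye fluoresces on binding dead-cell DNA; compound pinned 5 h post-seeding, plates held at 37 C, signal read repeatedly through 40 h.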
Experiment [3] can be described thus: A CellTox Green Cytotoxicity Assay to monitor cytotoxicity in HepG2 cells - 0 hour (AID 1224882). Note: nearly all actives have a fitted effect of over 35% in size. In outline:
(§3)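 Measurements at 0, 8, 16, 24, 32 and 40 h of treatment captured CellTox Green fluorescence in HepG2 cells that had been co-plated with reagent and preincubated 5 h at 37 C/5% CO2.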

Experiment [4] can be described thus: A CellTox Green Cytotoxicity Assay to monitor cytotoxicity in HepG2 cells - 32 hour (AID 1224883). Note: nearly all actives have a fitted effect of over 50% in size. The essentials: as §3
Experiment [5] in a line: A CellTox Green Cytotoxicity Assay to monitor cytotoxicity in HEK293 cells - 8 hour (AID 1224884). Note: nearly all actives have a fitted effect of over 35% in size. Note: potency is the fitted concentration of half-maximal effect. In outline:
as §2

Experiment [6] in a line: qHTS RealTime-Glo MT Cell Viability Assay in HepG2 cells - 16 hour (AID 1224885). Note: nearly all actives have a fitted effect of over 50% in size. In outline:
(§4)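 Real-time, nonlytic viability: 600 HepG2 cells/well mixed with NanoLuc enzyme plus prosubstrate; 5 h settle, compound (DMSO) added by pintool; luminescence monitored over 40 h at 37 C.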
(In general: qHTS replaces the single test concentration by a dilution series.)

A short description of experiment [7]: qHTS RealTime-Glo MT Cell Viability Assay in HEK293 cells - 24 hour (AID 1224886). Note: top concentration of the series differs between compounds; nearly all actives have a fitted effect of over 50% in size. The essentials:
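Cells + reagent dispensed (600 cells/well, HEK293) → 5 h at 37 C/5% CO2 → 23 nL compound in DMSO pinned → 40 h at 37 C → luminescence read at 0, 8, 16, 24, 32, 40 h.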

Experiment [8] is described as follows: qHTS RealTime-Glo MT Cell Viability Assay in HEK293 cells - 8 hour (AID 1224887). Note: top concentration of the series differs between compounds; nearly all actives have a fitted effect of over 50% in size. The essentials:
as §1

A short description of experiment [9]: A CellTox Green Cytotoxicity Assay to monitor cytotoxicity in HEK293 cells - 16 hour (AID 1224888). Note: nearly all actives have a fitted effect of over 35% in size. In outline:
as §2

Experiment [10] in a line: A CellTox Green Cytotoxicity Assay to monitor cytotoxicity in HepG2 cells - 8 hour (AID 1224890). Note: nearly all actives have a fitted effect of over 45% in size. The essentials:
as §3

The nature of experiment [11]: qHTS assay to identify small molecule antagonists of the estrogen receptor alpha (ER-alpha) signaling pathway using the BG1 cell line in the presence of 0.1 nM 17-beta-estradiol - cell viability counter screen (AID 1259241). Note: nearly all actives have a fitted effect of over 40% in size. In outline:
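VM7Luc4E2 cells (endogenous ER-alpha, 4×ERE-luciferase), hormone-starved 5 days in charcoal-stripped FBS, were treated with compounds plus 0.1 nM 17beta-estradiol for 22 hr at 37C; viability read in same wells as CellTiter-Fluor live-cell protease fluorescence.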

Experiment [12] can be described thus: qHTS assay to identify small molecule antagonists of the androgen receptor (AR) signaling pathway using the MDA cell line in the presence of 0.5 nM R1881 - cell viability counter screen (AID 1259242). Note: nearly all actives have a fitted effect of over 45% in size. The essentials:
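Concentration-response screen of compounds for toxicity in MDA-kb2 reporter cells: 16 hr at 37C with 0.5 nM R1881, endpoint live-cell protease fluorescence measured in the reporter wells.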

Experiment [13] in a line: qHTS assay to identify small molecule HDAC inhibitors (AID 1259364).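 Note: wild-type HCT-116 cells with endogenous class I/II HDAC activity; top concentration of the series differs between compounds; nearly all actives have a fitted effect of over 45% in size.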 The essentials: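 Screening used wild-type human colon HCT-116 cells incubated overnight, dosed with compounds for 2 hours, and assayed with a homogeneous luminogenic HDAC I/II reagent for 30 minutes at room temperature.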
Experiment [14] is described as follows: qHTS assay to identify small molecule HDAC inhibitors - cell viability counter screen (AID 1259365). In outline:
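Wild-type HCT-116 cells were seeded at 1,500 per well, incubated overnight at 37 C, then exposed to compounds in DMSO for 2hr. Viability was read by CellTiter-Glo luminescence after 30min at room temperature.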

Experiment [15] is described as follows: qHTS assay to identify small molecule agonists of the sonic hedgehog signaling (Shh) pathway - cell viability counter screen (AID 1259366). Note: nearly all actives have a fitted effect of over 50% in size. In outline: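 NIH/3T3-derived 3T3 Gli1-Luc cells (stable Gli1-responsive firefly luciferase reporter) were seeded, rested 4 hr at 37 C/5% CO2, then exposed to compounds in DMSO for 24 hr; viability was read by CellTiter-Fluor fluorescence in the same wells.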

Experiment [16] in a line: qHTS assay to identify small molecule antagonists of the sonic hedgehog signaling (Shh) pathway - cell viability counter screen (AID 1259367). Note: nearly all actives have a fitted effect of over 55% in size. The essentials: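 Conditioned medium drove Shh signaling in 3T3 Gli1-Luc cells exposed to compounds at 37C and 5% CO2. Viability was determined from CellTiter-Fluor fluorescence, with reagent incubated 1 hr after 23 hr of treatment.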

Experiment [17] in a line: qHTS RealTime-Glo MT Cell Viability Assay in HepG2 cells - 0 hour (AID 1224889). Note: nearly all actives have a fitted effect of over 50% in size. In outline:
as §4

In experiment [18] the target is Estrogen receptor (Homo sapiens) (UniProt P03372). Kind of experiment: qHTS assay to identify small molecule antagonists of the estrogen receptor alpha (ER-alpha) signaling pathway using the BG1 cell line in the presence of 0.1 nM 17-beta-estradiol (AID 1259244). Note: nearly all actives have a fitted effect of over 50% in size. In outline:
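Compounds were tested against 0.1 nM (final) 17beta-estradiol in VM7Luc4E2 cells, which express full-length ER-alpha and an ERE-luciferase reporter; luminescence was recorded following 22 h exposure.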

In experiment [19] the target is Androgen receptor (Homo sapiens) (UniProt P10275). The experiment in a line: qHTS assay to identify small molecule antagonists of the androgen receptor (AR) signaling pathway using the MDA cell line in the presence of 0.5 nM R1881 (AID 1259243). Note: nearly all actives have a fitted effect of over 50% in size. In outline: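 With R1881 held at 0.5 nM (final), compound effects on MMTV-luciferase expression in MDA-kb2 cells were scored by luminescence after a 16 hr, 37C incubation.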

Experiment [20] is described as follows: qHTS assay to identify small molecule phospholipidosis (PLD) inducers (AID 1259344; active = well fitted curve in the direction sought with a large enough effect; an effect the other way counts as inactive or inconclusive). In outline:
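After 4 h attachment on collagen I, HepG2 cells were dosed with compound alongside LipidTOX Red, kept 24 h at 37 C, fixed, and imaged for lamellar phospholipid pits.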

Sequence of Estrogen receptor (Homo sapiens) (P03372 whole entry, looked up): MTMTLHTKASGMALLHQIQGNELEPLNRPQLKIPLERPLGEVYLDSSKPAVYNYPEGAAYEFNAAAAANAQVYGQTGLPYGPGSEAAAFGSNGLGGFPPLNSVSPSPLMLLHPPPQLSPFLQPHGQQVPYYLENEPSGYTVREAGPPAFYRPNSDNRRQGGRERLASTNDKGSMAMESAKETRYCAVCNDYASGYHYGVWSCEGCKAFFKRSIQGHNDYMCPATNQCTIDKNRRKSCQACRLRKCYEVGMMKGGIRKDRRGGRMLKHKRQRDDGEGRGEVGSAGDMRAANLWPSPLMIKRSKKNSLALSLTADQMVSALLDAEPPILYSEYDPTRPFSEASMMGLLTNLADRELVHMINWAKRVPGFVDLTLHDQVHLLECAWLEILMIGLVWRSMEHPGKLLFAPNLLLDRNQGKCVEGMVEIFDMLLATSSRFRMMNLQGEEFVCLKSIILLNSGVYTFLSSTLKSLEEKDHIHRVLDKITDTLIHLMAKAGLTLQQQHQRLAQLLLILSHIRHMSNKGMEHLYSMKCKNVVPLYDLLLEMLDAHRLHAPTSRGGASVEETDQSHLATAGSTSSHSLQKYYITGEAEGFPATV
Sequence of Androgen receptor (Homo sapiens) (P10275 whole entry, looked up): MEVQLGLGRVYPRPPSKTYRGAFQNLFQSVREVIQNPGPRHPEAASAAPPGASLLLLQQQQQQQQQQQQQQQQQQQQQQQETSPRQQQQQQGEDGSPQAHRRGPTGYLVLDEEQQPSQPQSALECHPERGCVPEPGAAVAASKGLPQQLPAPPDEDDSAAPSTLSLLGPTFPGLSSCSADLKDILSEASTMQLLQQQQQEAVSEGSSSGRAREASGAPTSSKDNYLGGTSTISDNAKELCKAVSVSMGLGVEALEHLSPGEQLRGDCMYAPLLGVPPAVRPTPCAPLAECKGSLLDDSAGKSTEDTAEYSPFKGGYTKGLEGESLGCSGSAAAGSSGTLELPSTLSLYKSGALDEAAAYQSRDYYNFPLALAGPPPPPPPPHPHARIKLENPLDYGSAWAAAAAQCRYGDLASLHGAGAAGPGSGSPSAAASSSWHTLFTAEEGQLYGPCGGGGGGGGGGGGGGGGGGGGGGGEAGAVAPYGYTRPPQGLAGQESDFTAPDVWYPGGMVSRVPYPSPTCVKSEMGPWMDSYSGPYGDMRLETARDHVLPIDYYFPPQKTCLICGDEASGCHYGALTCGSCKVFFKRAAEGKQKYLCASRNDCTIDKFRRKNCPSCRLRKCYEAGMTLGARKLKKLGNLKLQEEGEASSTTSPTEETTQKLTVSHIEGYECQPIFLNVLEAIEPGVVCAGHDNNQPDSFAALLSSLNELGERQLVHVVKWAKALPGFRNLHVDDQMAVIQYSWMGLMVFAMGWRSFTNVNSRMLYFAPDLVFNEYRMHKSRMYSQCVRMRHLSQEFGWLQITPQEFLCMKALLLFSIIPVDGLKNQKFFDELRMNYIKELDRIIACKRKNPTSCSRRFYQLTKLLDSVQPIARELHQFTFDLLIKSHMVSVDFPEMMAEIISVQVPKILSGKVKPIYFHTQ

`CC(=O)c1sc(C)nc1C`: the Potency entry in [1], in experiment [2], in experiment [4], in [5], in experiment [7] and in experiment [8] was “inactive” throughout. Moreover, the Potency entry in experiment [11], in [13], in experiment [15] and in experiment [16] was “inactive” each time. In addition, the call in [3], in experiment [6], in experiment [9], in experiment [10], in experiment [12] and in [14] was inactive.
In the case of `CC(=O)Nc1cccc(C)c1`, the Potency entry in experiment [1], in experiment [2], in experiment [4], in experiment [5], in [17] and in experiment [11] was “inactive” in each case. Besides, the Potency result in [13], in experiment [15] and in experiment [16] was “inactive” throughout. Also, the result in experiment [3], in experiment [6], in experiment [9], in experiment [10], in experiment [12] and in [14] was inactive.
Regarding `CC(C)(C)c1n[nH]c(=S)n(N)c1=O`, the Potency result in [1], in experiment [2], in experiment [4], in experiment [7], in experiment [8] and in experiment [17] was “inactive” in each case. In addition, the Potency result in experiment [11], in [18], in experiment [13], in [15] and in [16] was “inactive” in each case. For the same compound, the outcome in [3], in [6], in [9], in [10], in experiment [12] and in experiment [14] was inactive.
On to `O=C(O)c1cc(Cl)cc([N+](=O)[O-])c1Cl`, for which the Potency entry in experiment [1], in [2], in experiment [4], in [7], in experiment [8] and in [17] was “inactive” in each case. The Potency entry in experiment [11], in experiment [19], in [18], in experiment [13], in experiment [15] and in experiment [16] was “inactive” each time. The call in [3], in [6], in experiment [9], in experiment [10], in experiment [12] and in experiment [14] was inactive.
Consider `CCCCCCOc1ccccc1C(N)=O`, for which the Potency result in experiment [1], in experiment [2], in experiment [4], in experiment [5], in experiment [17] and in experiment [11] was “inactive” in each case. Moreover, the Potency entry in experiment [15] and in experiment [16] was “inactive” throughout. Moreover, the result in experiment [3], in experiment [6], in experiment [9], in experiment [10], in experiment [12] and in [20] was inactive. Besides, the compound was called inactive in experiment [14].
For `CC(=O)Nc1ccc(S(=O)(=O)Nc2ccc([N+](=O)[O-])cc2)cc1`, the Potency result in experiment [1], in [2], in experiment [4], in experiment [5], in experiment [7] and in experiment [8] was “inactive” in each case. The Potency entry in [17], in experiment [18] and in [13] was “inactive” each time. Also, the result in experiment [3], in [6], in [9], in [10], in [12] and in experiment [20] was inactive. Also, the compound was called inactive in experiment [14].
`Cc1cc(Cl)c(C)cc1Cl`: the Potency result in experiment [1], in [2], in experiment [4], in [5], in experiment [7] and in experiment [8] was “inactive” throughout. Further, the Potency entry in experiment [17], in experiment [19], in [13], in experiment [15] and in experiment [16] was “inactive” in each case. Also, the outcome in experiment [3], in experiment [6], in experiment [9], in experiment [10], in [12] and in experiment [14] was inactive.
Regarding `CCOCCOCCOCC`, the Potency entry in [1], in experiment [2], in [4], in [5], in experiment [7] and in experiment [8] was “inactive” each time. Moreover, the Potency result in experiment [17], in experiment [11], in experiment [13] and in experiment [15] was “inactive” throughout. The result in experiment [3], in [6], in experiment [9], in experiment [10] and in experiment [14] was inactive.
`CCc1ccc(C=O)cc1`: the Potency result in [1], in experiment [2], in [4], in experiment [7], in experiment [8] and in experiment [17] was “inactive” each time. Also, the Potency entry in [11], in experiment [13] and in experiment [15] was “inactive” throughout. For the same compound, the compound was classed as inactive in [3], in experiment [6], in experiment [9], in experiment [10], in experiment [12] and in experiment [14].
Take `O=C(O)Cc1cn(-c2ccccc2)nc1-c1ccc(Cl)cc1`: the Potency result in experiment [1], in [2], in [4], in [7], in experiment [8] and in experiment [17] was “inactive” each time. Moreover, the Potency result in [11], in [18], in [13], in experiment [15] and in experiment [16] was “inactive” in each case. The result in experiment [3], in [6], in [9], in experiment [10], in experiment [12] and in experiment [20] was inactive. For the same compound, in [14], the result was inactive.
In the case of `O=C1CC(c2ccc(Cl)cc2)CC(=O)N1`, the Potency entry in [1], in experiment [2], in [4], in experiment [7], in [8] and in experiment [17] was “inactive” throughout. The Potency entry in experiment [11], in experiment [18], in [13], in experiment [15] and in experiment [16] was “inactive” each time. Besides, the compound was classed as inactive in experiment [3], in experiment [6], in experiment [9], in experiment [10], in [12] and in experiment [14].
On to `CC1=C(C(=O)O)N2C(=O)[C@@H](NC(=O)[C@H](N)c3ccc(O)cc3)[C@H]2SC1`, for which the Potency result in experiment [1], in [2], in experiment [4], in experiment [7], in experiment [8] and in [17] was “inactive” throughout. The Potency entry in experiment [11], in experiment [13], in experiment [15] and in [16] was “inactive” in each case. The result in experiment [3], in [6], in [9], in experiment [10], in experiment [12] and in [20] was inactive. The outcome in experiment [14] was inactive.
As to `CCCCOCCOC(=O)COc1nc(Cl)c(Cl)cc1Cl`, the Potency entry in experiment [1], in experiment [2], in experiment [4], in experiment [7], in experiment [8] and in experiment [11] was “inactive” in each case. The Potency result in experiment [18], in experiment [13], in experiment [15] and in experiment [16] was “inactive” in each case. The call in experiment [3], in experiment [6], in experiment [9], in experiment [10], in experiment [12] and in experiment [14] was inactive. Also, in experiment [5], the Potency was 38.9 µM (active).
In the case of `CC(C)OC(=O)CCCCC(=O)OC(C)C`, the Potency entry in experiment [1], in experiment [2], in [4], in [7], in experiment [8] and in [17] was “inactive” each time. The Potency result in [11], in experiment [18], in experiment [13] and in [15] was “inactive” each time. In addition, the compound was called inactive in experiment [3], in experiment [6], in [9], in experiment [10], in experiment [12] and in experiment [14].
